Bead autofluor – compound fluorescence in toxin protease inhibitor counterscreen; fluorescence intensity (test concentration not listed); compound autofluorescence counterscreen, microsphere flow cytometry; stronger effect = higher value; 360,000 compounds, 3.1% hits; in the data active means fluorescence intensity above about 16000; inconclusive means no clear call, values can overlap the other calls
SARS 3CLpro inh – SARS-CoV 3CLpro protease inhibition. P0C6X7. recombinant SARS-CoV 3CLpro, quenched FRET peptide cleavage. inhibition, % at 6 µM. 290,000 compounds, 0.14% hits; in the data active means inhibition above about 12%
BJeLR viability – kills HRASV12-expressing BJeLR cells | BJeLR (HRASV12) viability, CellTiter-Glo ATP luminescence, 48 h | inhibition, % (no concentration beside the values) | 300,000 compounds, 0.17% hits | AID 1554; in the data active means inhibition above about 50%; inconclusive means no clear call, values can overlap the other calls
BoNT F protease – blocks Botulinum neurotoxin F light chain protease. Multiplex microsphere protease cleavage assay, flow cytometry. inhibition, % at 10 µM. 360,000 compounds, 0.22% hits; in the data active means inhibition above about 35%, passing the limit was not always enough; inconclusive means no clear call, values can overlap the other calls
Anthrax LF inh2 – blocks Bacillus anthracis lethal factor protease; multiplex microsphere protease cleavage assay, LF; inhibition, % at 10 µM; 360,000 compounds, 0.12% hits; AID 588501
Target sequence (P15917 whole entry, looked up): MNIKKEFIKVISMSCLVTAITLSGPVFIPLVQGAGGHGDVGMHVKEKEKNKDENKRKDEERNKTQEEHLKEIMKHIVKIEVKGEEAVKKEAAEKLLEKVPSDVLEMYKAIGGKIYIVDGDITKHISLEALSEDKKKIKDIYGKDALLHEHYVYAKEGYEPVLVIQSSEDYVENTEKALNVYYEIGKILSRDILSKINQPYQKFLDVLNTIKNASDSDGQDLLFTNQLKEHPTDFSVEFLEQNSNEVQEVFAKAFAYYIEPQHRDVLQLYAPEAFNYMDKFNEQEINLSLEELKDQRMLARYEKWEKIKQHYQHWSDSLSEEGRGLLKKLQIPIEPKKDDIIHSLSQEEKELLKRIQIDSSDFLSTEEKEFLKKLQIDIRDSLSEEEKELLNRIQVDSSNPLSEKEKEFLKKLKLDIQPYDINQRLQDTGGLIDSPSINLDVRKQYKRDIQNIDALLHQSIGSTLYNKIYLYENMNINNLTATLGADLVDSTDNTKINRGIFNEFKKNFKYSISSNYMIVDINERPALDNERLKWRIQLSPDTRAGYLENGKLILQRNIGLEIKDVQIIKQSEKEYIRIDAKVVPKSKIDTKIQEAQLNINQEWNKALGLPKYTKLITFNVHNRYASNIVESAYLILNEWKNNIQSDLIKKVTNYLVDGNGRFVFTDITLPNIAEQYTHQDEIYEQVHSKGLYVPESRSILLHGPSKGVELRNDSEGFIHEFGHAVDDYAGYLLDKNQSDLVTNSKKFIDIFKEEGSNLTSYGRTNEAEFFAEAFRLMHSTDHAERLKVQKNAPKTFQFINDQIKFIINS
BoNT-A LC inh2 – inhibitors of Botulinum neurotoxin A light chain protease; multiplex microsphere protease substrate cleavage, flow cytometry; inhibition, % at 10 µM; 360,000 compounds, 0.17% hits
Of the large screens only hits and unclear results are named; the others gave an inactive call. Only some compounds are listed: those with a hit (about 3.6% of all), similar ones and a draw of the others. Unless noted, no stated cut-off is given here; in the data, active means inhibition above about 30%; inconclusive means no clear call, values can overlap the other calls; inactive means below that.

Brc1cccc(-c2nnc3sc(CN4CCC5(CC4)OCCO5)cn23)c1	Bead autofluor 24422
O=C(Nc1ccccc1)N1CCNCC1	none
Nc1nc(SCc2ccc(Br)cc2)c2ncn(C3OC(CO)C(O)C3O)c2n1 (stereo not given)	none (no result: SARS 3CLpro inh, BJeLR viability)
CSc1ccccc1C(=O)Nc1cccc([N+](=O)[O-])c1	none
Cc1cc(C)cc(C(=O)NCC(=O)NNC(=O)CSc2ccccc2F)c1	none (no result: SARS 3CLpro inh, BJeLR viability)
CNC(=S)N1N=C(c2ccc(Br)cc2)CC1c1ccc(Br)cc1 (stereo not given)	Bead autofluor 21159
Cc1cc(C)cc(N=c2c([N+](=O)[O-])nn(-c3cccc(Cl)c3)n2O)c1	Bead autofluor 22853
Cc1cc(/C=C2\SC(=S)N(Cc3ccco3)C2=O)c(C)n1-c1cccnc1	none
COc1ccc(C(CNC(=O)c2ccc(OCc3c(C)noc3C)cc2)N2CCCC2)cc1 (stereo not given)	Bead autofluor 17256 (no result: SARS 3CLpro inh, BJeLR viability)
COCCNC(=S)NNC(=O)c1ccco1	Bead autofluor 23531
CCC(C)(C)NC(=O)CN(C(=O)C(=O)Nc1ccc2c(c1)OCCO2)N1CCOCC1	none
CCN(CC)C(=O)CSc1nc(O)c(Cc2ccccc2)c(=O)n1-c1ccccc1	none (no result: Bead autofluor, BoNT F protease, Anthrax LF inh2, BoNT-A LC inh2)
COc1cccc(/C=N/n2c(-c3cc(C)[nH]n3)n[nH]c2=S)c1OC	BoNT F protease inconclusive
O=[N+]([O-])c1ccccc1CNC(Cc1ccccc1)c1ccccc1 (stereo not given)	none
O=C1CCN(Cc2ccccc2)N1	none
COc1ccc(S(=O)(=O)NCCCN2CCCC2=O)c(OC)c1	none
O=C1NCCCCC1NS(=O)(=O)c1ccc(Cl)cc1 (stereo not given)	none
Cc1cc(C(=O)NNC(=O)/C=C/c2ccco2)c(C)o1	none (no result: SARS 3CLpro inh, BJeLR viability)
CCc1nnc(NC(=O)C2CCN(c3nc(C)cc(C)n3)CC2)s1	Bead autofluor 24756
O=C(Nc1c(-c2ccccc2)nc2ccccn12)c1cccc(F)c1	BoNT F protease 35.8
CCc1ccccc1NC(=O)C(Cc1cccc(OC)c1OC)c1nn[nH]n1 (stereo not given)	none
C=CCN=C(NC#N)SCC(=O)NCc1ccccc1	none
Cc1ccc(CN2CCNC(=O)C2CC(=O)O)cc1 (stereo not given)	none
CS(=O)(=O)NCCCNc1ccc(C(F)(F)F)cc1[N+](=O)[O-]	none
Cc1ccc(C(=O)Cn2nnc3ccccc32)cc1	none (no result: Bead autofluor, BoNT F protease, Anthrax LF inh2, BoNT-A LC inh2)
Cn1c(Cc2ccccc2)nnc1SCC(=O)c1ccc(Br)s1	Bead autofluor 23767
COc1ccccc1COc1ccc2c(C)c(CC(=O)O)c(=O)oc2c1C	none
COc1ccc(CNC(=O)C(c2cccs2)N(C(=O)c2csnn2)C2CC2)cc1 (stereo not given)	Bead autofluor 24268
Cc1ccc(C(=O)NC2CCCc3ccccc32)o1 (stereo not given)	Bead autofluor 22743
Clc1ccc(Cc2nc(-c3cccnc3)no2)cc1	Bead autofluor 21733
O=C(COC(=O)c1ccccc1NCCO)NCc1cccs1	none (no result: SARS 3CLpro inh)
CC(=O)c1cccc(NC(=O)c2ccc(N(Cc3ccc(C)cc3)S(C)(=O)=O)cc2)c1	Bead autofluor 17101
CC(C)Sc1nc(O)c(Cc2ccccc2)c(=O)[nH]1	Bead autofluor 20324
COc1ccc(Cc2nc(-c3ccccc3)no2)cc1	Bead autofluor 21271
COc1cc2c(cc1OC)C1(NCC2)C(=O)Nc2ccccc21 (stereo not given)	Bead autofluor 16750
O=C(C1CCN(S(=O)(=O)N2CCOCC2)CC1)N1CCC2(CC1)OCCO2	Bead autofluor 22049
COc1cc(/C=C/C(=O)CC(=O)/C=C/c2ccc(O)c(OC)c2)ccc1O	BoNT-A LC inh2 31
CC1(C)CC(=O)C(C=NCCN2CCN(C(=O)Cc3ccccc3)CC2)=C(O)C1	none
CCN(CCCNC(=O)COc1cc(=O)n(C)c2ccccc12)c1cccc(C)c1	Bead autofluor 17522
O=C(CCNC(=O)c1ccc(Br)o1)NCc1ccccn1	Bead autofluor 24852
Cc1ccc([C@@H]2CC=C(C(=O)O)[C@H](c3ccc(Cl)cc3)N2S(=O)(=O)c2ccccc2C)cc1	none (no result: SARS 3CLpro inh, BJeLR viability)
